PubChem BioAssay (NCI)
About 79,000 compounds went through this panel and 15% of them were active in at least one assay; those are over-represented in the sample as a whole. Unmarked numbers belong to inactive results. Calls of active or inactive are those of the source. No stated cut-off is given here; in the data, active means growth inhibition above about 70%; inactive means the rest.

Tests used:
[1] = NCI Yeast Anticancer Drug Screen. Data for the rad52 strain (AID 147);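 further: 0% = growth of vehicle-treated control cultures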; conditions: S. cerevisiae rad52 mutant growth inhibition, stronger effect = higher value
Outline: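 Here a repair-compromised yeast strain receives each compound; its growth is then quantified and normalised to vehicle-only controls.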

[2] = NCI Yeast Anticancer Drug Screen. Data for the rad50EPP+ strain (AID 151);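 further: 0% = growth of vehicle-treated control cultures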; conditions: S. cerevisiae rad50 mutant strain, stronger effect = higher value
Outline: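 Read-out is yeast growth inhibition relative to vehicle; cells used were the rad50EPP+ strain.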

[3] = NCI Yeast Anticancer Drug Screen. Data for the mgt1 strain (AID 153); conditions: S. cerevisiae mgt1 mutant growth inhibition, stronger effect = higher value
Outline: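 Measured: inhibition of mgt1 yeast growth by compound, normalized to vehicle-treated cultures.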

[4] = NCI Yeast Anticancer Drug Screen. Data for the rad50 strain (AID 155);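 further: 0% = growth of vehicle-only cultures of the same strain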; conditions: S. cerevisiae rad50 strain growth inhibition, stronger effect = higher value
Outline: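 Genetically altered yeast (DNA repair pathway); compound treatment; growth inhibition vs vehicle ctrl.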

[5] = NCI Yeast Anticancer Drug Screen. Data for the mec2-1 strain (AID 157); conditions: S. cerevisiae mec2-1 strain, stronger effect = higher value
Outline: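 Using mec2-1 yeast: add compound, measure growth, express inhibition versus vehicle-treated cultures.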

[6] = NCI Yeast Anticancer Drug Screen. Data for the sgs1 mgt1 strain (AID 161);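 further: 0% = growth of cultures given vehicle only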; conditions: S. cerevisiae sgs1 mgt1 strain, stronger effect = higher value
Outline: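 Growth of a repair-deficient yeast mutant was monitored after compound treatment and expressed as inhibition relative to vehicle-treated cultures.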

[7] = NCI Yeast Anticancer Drug Screen. Data for the CLN2oe strain (AID 163);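 further: 0% = growth of vehicle-only control cultures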; conditions: S. cerevisiae CLN2oe strain, stronger effect = higher value
Outline: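 Whole-cell yeast growth assay. A strain engineered for altered cell-cycle control received compound, and inhibition relative to vehicle-treated cultures was recorded.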

[8] = NCI Yeast Anticancer Drug Screen. Data for the cln2 rad14 strain (AID 165);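 further: 0% = growth equal to vehicle treated cultures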; conditions: S. cerevisiae cln2 rad14 strain, stronger effect = higher value
Outline: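 Yeast strain cln2 rad14, bearing defects in cell cycle control and DNA repair, serves as the test system; values reflect growth inhibition compared with vehicle.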

[9] = NCI Yeast Anticancer Drug Screen. Data for the bub3 strain (AID 167); conditions: S. cerevisiae bub3 mutant strain, stronger effect = higher value
Outline: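 Yeast carrying a defined mutation is treated with each compound, and growth is compared with that of vehicle-exposed cells to give inhibition.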

[10] = NCI Yeast Anticancer Drug Screen. Data for the mlh1 strain (AID 171);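 further: 0% = growth of vehicle-treated control cultures of the same strain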; conditions: S. cerevisiae mlh1 strain growth inhibition, stronger effect = higher value
Outline: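 A yeast strain with a defined genetic lesion serves as the test organism. Cultures receive compound or vehicle, and growth is measured.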

[11] = NCI Yeast Anticancer Drug Screen. Data for the sgs1 strain (AID 173);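 further: 0% = growth of vehicle-only control cultures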; conditions: S. cerevisiae sgs1 mutant, stronger effect = higher value
Outline: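 A genetically defined yeast mutant is incubated with the test compound, and its growth is compared to that of the same strain given vehicle.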

[12] = NCI Yeast Anticancer Drug Screen. Data for the mlh1 rad18 strain (AID 175); conditions: S. cerevisiae mlh1 rad18 strain growth inhibition, stronger effect = higher value
Outline: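 Steps: expose repair-defective yeast to compound; measure growth; express inhibition against vehicle-treated controls.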

[13] = NCI Yeast Anticancer Drug Screen. Data for the rad18 strain (AID 177); conditions: S. cerevisiae rad18 mutant growth inhibition, stronger effect = higher value
Outline: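 Measured value is growth inhibition of a yeast strain bearing a DNA repair alteration, referenced to vehicle-treated cells.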

[14] = at 5.0 µM (retest, dose inferred, filed as 0.5)
[15] = at 50.0 µM (retest, dose inferred, filed as 5.0)

O=C1C=C(Br)C(=O)c2ccccc21
growth inhibition ([1]; at 1.2 µM): 6% | growth inhibition ([1]; at 3.7 µM): 19% | growth inhibition ([1]; at 11.0 µM): 94% (active) | growth inhibition ([1]; at 33.0 µM): 99% (active) | growth inhibition ([1]; at 100.0 µM): 99% (active) | growth inhibition ([2]; at 1.2 µM): 19% | growth inhibition ([2]; at 3.7 µM): 39% | growth inhibition ([2]; at 11.0 µM): 95% (active) | growth inhibition ([2]; at 33.0 µM): 99% (active) | growth inhibition ([2]; at 100.0 µM): 98% (active) | growth inhibition ([3]; at 1.2 µM): 11% | growth inhibition ([3]; at 3.7 µM): 18% | growth inhibition ([3]; at 11.0 µM): 96% (active) | growth inhibition ([3]; at 33.0 µM): 99% (active) | growth inhibition ([3]; at 100.0 µM): 99% (active) | growth inhibition ([4]; at 1.2 µM): 9% | growth inhibition ([4]; at 3.7 µM): 46% | growth inhibition [4, 14]: 27% | growth inhibition ([4]; at 11.0 µM): 98% (active) | growth inhibition ([4]; at 33.0 µM): 99% (active) | growth inhibition [4, 15]: 99% (active) | growth inhibition ([4]; at 50.0 µM): 99.2% (active) | growth inhibition ([4]; at 100.0 µM): 99% (active) | growth inhibition ([5]; at 1.2 µM): 17% | growth inhibition ([5]; at 3.7 µM): 37% | growth inhibition [5, 14]: 39% | growth inhibition ([5]; at 11.0 µM): 97% (active) | growth inhibition ([5]; at 33.0 µM): 99% (active) | growth inhibition [5, 15]: 99% (active) | growth inhibition ([5]; at 50.0 µM): 99.2% (active) | growth inhibition ([5]; at 100.0 µM): 99% (active) | growth inhibition [6, 14]: 57% | growth inhibition [6, 15]: 99% (active) | growth inhibition ([6]; at 50.0 µM): 99.2% (active) | growth inhibition ([7]; at 1.2 µM): 5% | growth inhibition ([7]; at 3.7 µM): 9% | growth inhibition ([7]; at 11.0 µM): 47% | growth inhibition ([7]; at 33.0 µM): 99% (active) | growth inhibition ([7]; at 100.0 µM): 99% (active) | growth inhibition [8, 14]: 5% | growth inhibition [8, 15]: 99% (active) | growth inhibition ([8]; at 50.0 µM): 99.1% (active) | growth inhibition ([9]; at 1.2 µM): 22% | growth inhibition ([9]; at 3.7 µM): 44% | growth inhibition [9, 14]: 86% (active) | growth inhibition ([9]; at 11.0 µM): 99% (active) | growth inhibition ([9]; at 33.0 µM): 99% (active) | growth inhibition [9, 15]: 99% (active) | growth inhibition ([9]; at 50.0 µM): 99% (active) | growth inhibition ([9]; at 100.0 µM): 99% (active) | growth inhibition ([10]; at 1.2 µM): 8% | growth inhibition ([10]; at 3.7 µM): 11% | growth inhibition ([10]; at 11.0 µM): 98% (active) | growth inhibition ([10]; at 33.0 µM): 99% (active) | growth inhibition ([10]; at 100.0 µM): 99% (active) | growth inhibition ([11]; at 1.2 µM): 8% | growth inhibition ([11]; at 3.7 µM): 19% | growth inhibition ([11]; at 11.0 µM): 93% (active) | growth inhibition ([11]; at 33.0 µM): 99% (active) | growth inhibition ([11]; at 100.0 µM): 99% (active) | growth inhibition [12, 14]: 53% | growth inhibition [12, 15]: 99% (active) | growth inhibition ([12]; at 50.0 µM): 99.1% (active) | growth inhibition ([13]; at 1.2 µM): 5% | growth inhibition ([13]; at 3.7 µM): 11% | growth inhibition ([13]; at 11.0 µM): 82% (active) | growth inhibition ([13]; at 33.0 µM): 99% (active) | growth inhibition ([13]; at 100.0 µM): 98% (active)
